Results filed as inconclusive are left out. A call without a number means that no potency is given here. Unmarked numbers belong to inactive results. Calls of active or inactive are those of the source. Calls come from the whole dose curve; as a rule, active = well fitted inhibition curve with a large enough effect; inconclusive = small, poorly fitted or top-dose-only effect; inactive = no such curve, though single readings can be large or run the other way.
Potency is the fitted concentration of half-maximal effect.

This assay has as its system Zika virus NS2B-NS3 protease (unlinked complex). Put plainly: Primary screen GU Rhodamine qHTS for Zika virus inhibitors: Unlinked NS2B-NS3 protease assay (AID 1347159). Note: nearly all actives have a fitted effect of over 60% in size. The settings on record: Recombinant ZIKV NS2B-NS3 protease, Rhodamine110 substrate fluorescence; series mostly up to 107 µM. The method in brief: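 Compounds, tested up to 114 microM, were incubated for 15 minutes with 25 nM unlinked NS2B-NS3 protease at pH 8.0. Cleavage of 1.5 microM Rhodamine110 substrate was then followed by fluorescence for 15 minutes.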
As to `CC1=C(CO)CC(C(C)C2CCC3C4CC=C5CC(OC6OC(COC7OC(CO)C(O)C(O)C7O)C(O)C(O)C6O)CC(O)C5(C)C4CCC23C)OC1=O` (centres undefined), the Potency result was “inactive”.
As for `CC1=CC(=O)CC(C)(C)C1CCC(C)O[C@@H]1O[C@H](CO)[C@@H](O)[C@H](O)[C@H]1O` (some centres undefined), the Potency result was “inactive”.
The same measure, in the same setting: the entry for `CC1(C)CC[C@]2(C(=O)O[C@@H]3O[C@H](CO[C@@H]4O[C@H](CO)[C@@H](O)[C@H](O)[C@H]4O)[C@@H](O)[C@H](O[C@@H]4O[C@H](CO)[C@@H](O)[C@H](O)[C@H]4O)[C@H]3O)[C@H](O)C[C@]3(C)C(=CCC4[C@@]5(C)CC[C@H](O[C@@H]6OC[C@@H](O)[C@H](O)[C@H]6O)[C@@](C)(C(=O)O)C5CC[C@]43C)[C@@H]2C1` (some centres undefined) is “inactive”; for `NC(=O)c1ccc(F)c2c1C[C@@H](N(C1CCC1)C1CCC1)CO2` it is “inactive”.
Still for that read-out and setting: the entry for `O=C(O)c1ccnc2cc(-c3nc4ccccc4n3CCN3CCCCC3)sc12` is “inactive”; for `C/C(=C/CO)CC[C@H]1[C@]2(C)C[C@H](O)CC(C)(C)[C@H]2CC[C@]1(C)O` it is “inactive”; for `C[C@H]1CC(=O)C2=C(C1)C(O)C(O)[C@@]1(O)[C@H]2C(=O)c2cccc(O)c2[C@@H]1O` (some centres undefined) it is “inactive”.
Still for that read-out and setting: in the case of `CSCC1OC(n2cnc3c(=O)[nH]cnc32)C(O)C1O` (centres undefined) it was “inactive”; in that of `CCOC(=O)C(CCc1ccccc1)NC(C)C(=O)N1Cc2ccccc2CC1C(=O)O` (centres undefined), “inactive”; in that of `COc1cc(C[C@@]2(O)CO[C@@H](c3ccc(O[C@@H]4O[C@H](CO)[C@@H](O)[C@H](O)[C@H]4O)c(OC)c3)[C@H]2CO)ccc1O`, “inactive”.
Take `CC1=C2CC(=O)C(C)CC/C=C(\C)CC2OC1=O` (centres undefined): the Potency entry was “inactive”.
As to `CC(C)=C1CC2[C@](C)(CC[C@@H](OC(=O)C3(C)OC3C)[C@@]2(C)O)CC1=O` (some centres undefined), the Potency result is “inactive”.
Same read-out and setting: in the case of `CCN(CCN(C)C)C(=O)CNCc1cc(C(N)=O)ccn1` it was “inactive”.
Still for that read-out and setting: in the case of `C/C=C(\C)C(=O)OC[C@H]1O[C@@H](O[C@H]2[C@@H](O[C@H]3O[C@H](CO)[C@@H](O)[C@H](O)[C@H]3O[C@@H]3O[C@H](CO)[C@@H](O)[C@H](O)[C@H]3O)O[C@H](COC(=O)/C(C)=C/C)[C@@H](O)[C@@H]2O)[C@H](O)[C@@H](O)[C@@H]1O` it was “inactive”.
For `CC1(C)CC[C@]2(C(=O)O[C@@H]3O[C@H](CO)[C@@H](O)[C@H](O)[C@H]3O)CC[C@]3(C)C(=CCC4[C@@]5(C)C[C@H](O)[C@H](O[C@@H]6OC[C@@H](O)[C@H](O)[C@H]6O)[C@@](C)(CO)C5CC[C@]43C)C2C1` (some centres undefined), the Potency entry is “inactive”.
The same measure, in the same setting: in the case of `COc1ccc2[nH]c(S(=O)Cc3ncc(C)c(OC)c3C)nc2c1` (centres undefined) it was “inactive”.
Still for that read-out and setting: in the case of `CCCC(C(=O)O)c1c(C)nc2ccc(Cl)cc2c1-c1ccccc1` (centres undefined) it was 31.6 µM (active); in that of `CCC(=O)N1CCc2cc(OC)c(O)cc2C1`, “inactive”.
As to `CN1CCCC1Cc1c[nH]c2ccc(CCS(=O)(=O)c3ccccc3)cc12` (centres undefined), the Potency entry was “inactive”.
Consider `CO[C@@H]1[C@]2(O)C(=O)N3/C=C\C(C)(C)c4[nH]c5ccccc5c4/C=C\3C(=O)N2[C@]23[C@H](CO)C(C)(C)N2c2ccccc2[C@]13O`, for which the Potency entry was “inactive”.
The same measure, in the same setting: the figure for `CC(C)c1ccc2c(c1)CCC1[C@](C)(C(=O)O)CCC[C@]21C` (some centres undefined) is 20 µM (active); for `NC(=O)NCCCC(NC(=O)Cc1ccccc1)C(=O)O` (centres undefined) it is “inactive”.
As for `C[C@]12CCC[C@](C)(C(=O)O)C1CCC13CC(CO)C(CCC12)C3` (some centres undefined), the Potency entry is “inactive”.
In the case of `CC(=O)OCC1OC(O[C@H]2CC[C@]34C[C@]35CC(O)[C@]3(C)[C@@H]([C@H](C)CC/C=C(\C)C(=O)O)C(O)C[C@@]3(C)C5CC[C@H]4C2(C)C)C(O)C(O)C1OC1OCC(O)C(O)C1O` (some centres undefined), the Potency entry is “inactive”.
Still for that read-out and setting: the entry for `CN1CCc2cc(Cl)c(O)cc2[C@@H](c2cccc3c2OCC3)C1` is “inactive”; for `C=C1CC[C@@]2(OC1)O[C@H]1CC3C4CC=C5C[C@@H](O[C@@H]6O[C@@H](C)[C@H](O)[C@@H](O)[C@H]6O)C[C@@H](O[C@@H]6O[C@H](C)[C@H](O)[C@H](O)[C@H]6O[C@@H]6O[C@@H](C)[C@H](O)[C@@H](O)[C@H]6O)[C@]5(C)C4CC[C@]3(C)[C@H]1[C@@H]2C` (some centres undefined) it is “inactive”.
On the same count and under the same terms, the entry for `C[C@@H](NC(=O)c1cc(C(=O)N[C@@H](Cc2ccccc2)[C@H](O)CNC2CC2)cc(N(C)S(C)(=O)=O)c1)c1ccccc1` is “inactive”; for `CC1=CC(=O)CC(C)(C)C1CO[C@@H]1O[C@H](CO)[C@@H](O)[C@H](O)[C@H]1O` (some centres undefined) it is “inactive”.
Same read-out and setting: in the case of `CC1(C(=O)O)CCCC2(C)C3CCC4CC3(CCC12)CC4(O)CO` (centres undefined) it was “inactive”; in that of `COc1ccc(NC(=O)c2ccc(-c3ccc(C(N)=O)cc3C)cc2)cc1N1CCN(C)CC1`, “inactive”.
In the case of `C[C@@H]1O[C@@H](OC(=O)Cc2ccccc2)[C@H](O)[C@H](O)[C@H]1O`, the Potency result is “inactive”.
Same read-out and setting: the entry for `C=C1CC2C3(C)C=CC(=O)OC(C)(C)C3CC(OC(C)=O)C2(C)C2C(=O)OC(C)C(=O)C12C` (centres undefined) is “inactive”.
As for `CC(=O)OC[C@]12[C@@H](OC(=O)c3ccoc3)C[C@@H]3[C@@H](OC(C)=O)[C@]1(OC3(C)C)[C@@](C)(O)C[C@H](OC(=O)c1ccoc1)[C@@H]2OC(=O)c1ccoc1`, the Potency entry was “inactive”.
Still for that read-out and setting: in the case of `COC(=O)C1=C[C@@H](O)[C@@H](O)[C@H](O[C@@H]2O[C@H](CO)[C@@H](O)[C@H](O)[C@H]2OC(=O)/C=C/c2ccccc2)C1` it was “inactive”.
`COc1cc(Nc2nc3c(s2)CCCC3c2ccccc2)ccc1-n1cnc(C)c1` (centres undefined): the activity change, negative = inhibition is -0.986% [at 19.1 µM].
As for `Cc1ccccc1N1CCN(S(=O)(=O)C[C@]23CC[C@H](C[C@@H]2NC(=O)[C@@H](N)CCS(C)(=O)=O)C3(C)C)CC1`, the Potency entry is “inactive”.
Take `COc1cc(O)cc2c1C(=O)OC(C)C2` (centres undefined): the Potency result is “inactive”.
Still for that read-out and setting: in the case of `CNC(C)C(=O)NC(C(=O)N1CCCC1C(=O)Nc1cccc2ncccc12)C(C)C` (centres undefined) it was “inactive”.
On the same count and under the same terms, in the case of `CN1CCN(C(=O)c2cc3cc(Cl)ccc3[nH]2)CC1` it was “inactive”.

(Values after PubChem BioAssay (NCATS).)
